Hit rate of the full screen: of about 2,100 compounds, about 260 (12%) were called active. Another 58% or so got no clear call; they are omitted. Calls follow the shape of the dose curve; as a rule, active = well fitted cell-killing curve with a large enough effect; inconclusive = small, poorly fitted or top-dose-only effect, or effect the other way; inactive = flat fitted curve, though single readings scatter. Some of the results follow.
assay: Viability Counterscreen for Confirmatory qHTS for Inhibitors of ATXN expression; settings: HEK-293 ATXN2-luc cells viability, CellTiter-Fluor, 24 h; activity change, negative = cytotoxicity: at the top concentration; also: nearly all actives have a fitted effect of over 50% in size
In short: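 Luminescence read-out (SteadyGlo, 5 min) followed a 30 min Gly-Phe-AFC (25 uM final) viability fluorescence read. ATXN2-luciferase reporter cells were exposed 24 h to a dilution series. Medium-only wells served as the 100% inhibition reference.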
Potency is read from the fitted curve at half-maximal effect.

SMILES	activity change, negative = cytotoxicity	Potency
COc1ccc(CC(N)c2csc(Nc3ccc(C(=O)c4ccccc4)cc3)n2)cc1 (stereo not drawn)	-23% (inactive)	–
COc1ccc(C(=O)Nn2c(SCC(=O)c3ccccc3)nc3ccccc3c2=O)cc1	-26% [at 57.5 µM] (inactive)	–
COC(=O)COc1ccc(-c2nccc(-c3ccccn3)n2)cc1	0.594% (inactive)	–
N=c1ccn(CC(=O)c2ccc(-c3ccccc3)cc2)cc1	-19.1% (inactive)	–
O=C(Cn1cnc([N+](=O)[O-])c1)Nc1cc(Oc2ccc(Cl)cc2Cl)cc([N+](=O)[O-])c1	–	3.16 µM (active)
Nc1ccn(C2OC(COP(=O)(O)O)C(O)C2O)c(=O)n1 (stereo not drawn)	-26.7% [at 57.5 µM] (inactive)	–
Cc1c(N/N=C(\C#N)C(=O)c2ccccc2)c(=O)n(-c2ccccc2)n1C	–	12.6 µM (active)
COc1ccc(C(NC(C)=O)c2cc(Cl)c3cccnc3c2O)cc1OC (stereo not drawn)	–	10 µM (active)
COc1ccc(OCCNC(=O)C2(C)CCN2Cc2ccc3ccccc3c2)cc1 (stereo not drawn)	-28.2% [at 57.5 µM] (inactive)	–
CCNc1ccc(Br)cc(C(=O)/C=C/c2ccccc2Cl)c1=O	-23.3% (inactive)	–
COCCNc1nc(-c2cc(C)n(CCc3ccc(OC)cc3)c2C)cs1	-24.1% [at 57.5 µM] (inactive)	–
CCOC(=O)C1CCN(c2ncnc3c2cnn3-c2ccc(Cl)cc2)CC1	-3.15% [at 57.5 µM] (inactive)	–
Cc1onc(-c2ccccc2)c1C(=O)Nc1ccc(S(=O)(=O)NC(C)(C)C)cc1	-0.495% [at 57.5 µM] (inactive)	–
COc1ccc2c(c1)[nH]c1c(=O)n(/N=C/C3C(C)C=C(C)CC3C)c(=O)[nH]c12 (stereo not drawn)	–	20 µM (active)
COc1ccc2nc(NC(=O)C3CCN(S(=O)(=O)c4cccs4)CC3)sc2c1	-16.7% (inactive)	–
Cc1cc(Br)ccc1NC(=O)c1cnc(N2CCN(c3ccccn3)CC2)c2ccccc12	-16.2% (inactive)	–
O=C(CNC(=O)C1COc2ccccc2O1)N/N=C/c1ccc(O)cc1O (stereo not drawn)	-22.9% (inactive)	–
O=C(Nc1ccc(Cl)c(Cl)c1)c1cccc(S(=O)(=O)NCc2cccnc2)c1	–	3.16 µM (active)
NNC(=O)c1sc2cc(C(F)(F)F)cnc2c1-c1cccs1	-22.9% [at 57.5 µM] (inactive)	–
O=C(C(Br)=Cc1ccccc1)c1ccccc1	–	7.94 µM (active)
CN(CCOc1ccc(Br)cc1)CC(O)COc1ccc(C#N)cc1 (stereo not drawn)	-16.9% [at 57.5 µM] (inactive)	–
CC(=O)Nc1cc(-c2ccc(C(=O)NC3CC3)cc2)cn2c(-c3cccc(C(C)=O)c3)cnc12	-20.7% [at 57.5 µM] (inactive)	–
CCCC/C(C)=N/NC(=O)c1cn(-c2ccccc2)nc1-c1ccccc1	4.09% (inactive)	–
CCOC(=O)Oc1c(OC)cc(C(=O)O[C@@H]2C[C@@H]3CN4CCc5c([nH]c6cc(OC)ccc56)[C@H]4C[C@@H]3[C@H](C(=O)OC)[C@H]2OC)cc1OC	-26.2% [at 57.5 µM] (inactive)	–
CC(C)C(=O)Nc1ccc(C(=O)N/N=C/c2cc(Br)cc(Br)c2O)cc1	–	28.2 µM (active)
CN(C)CCCN(C(=O)c1ccco1)c1nc2cc3c(cc2s1)OCO3	-18.9% [at 57.5 µM] (inactive)	–
O=C(NCCc1csc(-c2cccnc2)n1)c1cccc(Cl)c1	-18.1% [at 57.5 µM] (inactive)	–
CCCCOc1ccccc1NC(=O)Cn1c(-c2nonc2N)nc2ccccc21	–	11.2 µM (active)
